SMILES strings stand for the structures. “And” between values parts separate entries of the source, which are not always exact repeats. Identical values can stand only once. Compounds without any hit were thinned out: in the full panel of roughly 83,000, 20% have a hit.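 A percent growth of 40 corresponds to 60% growth inhibition; 0 means no net growth; -100 means all cells died. Active threshold: below 10.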 The source made the active and inactive calls.

In the assay the test system is MDA-MB-468 breast. The assay is described as follows: NCI-60 one-dose screen, 48 h (100 = growth as untreated, 0 = no growth, -100 = all killed). Conditions: 10 µM unless noted.
`S=C1NC2(c3ccccc3)CCC(=S)N2c2ccccc21` (centres undefined): the growth was 112% (inactive).
Next, `O=C(CN1N=C(c2ccc(F)cc2)CCC1=O)Nc1nc2ccccc2s1`: 97.7% (inactive); `Nc1ccc([N+](=O)[O-])cc1N=C/C=C/c1ccccc1`: 46.4% (inactive); `CCC#CC[C@H]1C/C=C2/C(=O)C=C[C@@H]2C/C=C\CCCC(=O)O1`: -3.46% (active).
As for `COc1ccc(-c2nc(-c3nc4cc(C)c(C)cc4[nH]3)cc3c2[nH]c2ccccc23)cc1`, the figure is -27.7% (active); as for `COc1ccc(Nc2nc(N)nc3c(=O)[nH]ccc23)cc1`, 118% (inactive); as for `COc1ccc(/C(=C2/O[C@@H]([C@H]3COC(C)(C)O3)[C@H]3OC(C)(C)O[C@@H]23)c2cc(OC)c(OC)c(OC)c2)cc1O`, 113% (inactive).
Regarding `O=C(CN1CCN(c2cc3c(cc2F)c(=O)c(C(=O)N/N=C/c2ccccc2)cn3C2CC2)CC1)N/N=C\c1ccccc1`, the growth was 85.4% (inactive).
Regarding `COc1cc(-c2cc(-c3ccc(Nc4ncnc5cc(Cl)ccc45)cc3)nc(N3CCCCC3)n2)cc(OC)c1OC`, the growth is 107% (inactive).
As for `COc1cc(C2Cc3ncccc3-c3[nH]c(=O)c4cccnc4c32)cc(OC)c1OC` (centres undefined), the figure is 22.8% (inactive); as for `CC(=O)c1cc(C(=O)N2c3ccccc3Sc3ccccc32)n2c1ccc1ccccc12`, 50.6% (inactive).
Next, `CN1CCN(S(=O)(=O)O[C@@H]2C(=O)N(c3cc4c5ccccc5ccc4c4ccccc34)[C@H]2c2ccc(F)cn2)CC1`: 90.8% (inactive); `CC(C)Cn1c2c(c(=S)[nH]c1=O)CCC2`: 112% (inactive); `CC1(C)C(=O)CC[C@]2(C)[C@H]3C(=O)C=C4[C@@H]5C[C@@](C)(C(=O)NCCNCCN)CC[C@]5(C)CC[C@@]4(C)[C@]3(C)CC[C@@H]12`: 114% (inactive).
Next, `O=C1c2cc3c(cc2-c2c1c1ccc(F)cc1c(=O)n2CCCN1CCOCC1)OCO3`: 18.5% (inactive); `CCCCCCN=C(N)CCCCCCCCCCC(N)=NCCCCCC`: -8.12% (active); `CCOC(=O)c1c(NC(=O)c2ccc(C(F)(F)F)cc2)sc2c(CN3CCN(C)CC3)c(O)ccc12`: -80.6% (active).
`O=c1cc(-c2ccccc2)oc2cc(OCc3cn(Cc4ccc(F)cc4)nn3)cc(O)c12`: the growth is 53.9% [100 µM] (inactive).
As for `CCn1cc(C2NC(=O)c3ccccc3N2)c2cccc(C)c21` (centres undefined), the figure is 17.9% (inactive).
Next, `COc1ccc(S(=O)(=O)N2CCOCC2)cc1NC(=O)c1[nH]c(C)c2c1CCCCC2=O`: 105% (inactive) and 47.2% (inactive).
Next, `c1ccc(Nc2cc(-c3cccnc3)[nH]n2)cc1`: 106% (inactive); `C[C@@H]1CCCCCCCCC[C@H](O)C(=O)C[C@@H](SC[C@@H](O)C(=O)O)C(=O)O1`: 104% (inactive); `Cc1ccccc1COc1ccc(-c2onc(C)c2-c2ccc(Cl)cc2)cc1`: 36.1% (inactive).
For the compound `O=C(c1cc2ccccc2o1)c1nn(-c2ccccc2)/c(=N/N=Cc2cn(-c3ccccc3)nc2-c2cc3ccccc3oc2=O)s1`, the growth was 105% (inactive).
In the case of `COc1cc2oc(-c3cccc(C(=O)Nc4ccc(C)cc4)c3)cc(=O)c2c(OC)c1OC`, the growth was 54.5% (inactive).
Next, `O=S(=O)(NCCNc1nccc(-c2c(-c3ccc(F)c(O)c3)nc3occn23)n1)c1ccccc1`: 59.6% (inactive); `COC(c1ccccc1)(c1ccccc1)c1ccccc1`: 113% (inactive); `C=CC(=O)N1CCN(c2ccc3cccc(NC(=O)c4cnc(C)cn4)c3n2)CC1`: 1.58% (active).
Next, `CC1=C([Se]CC(OC(=O)[C@@H](CSSC(C)(C)C)NC(=O)C(C)(C)C)C(=O)NCCCCCC(=O)OCc2ccccc2)C(=O)c2ccccc2C1=O` (some centres undefined): -21.9% (active); `COP(=O)(OC)c1nnn(-c2cccc([N+](=O)[O-])c2)c1C`: 120% (inactive); `CC(=O)c1ccc2c(c1)CCc1ccccc1-2`: 94.9% (inactive).
`O=C(Nc1cc(Cl)cc(Cl)c1)Oc1c(Cl)c(Cl)c(Cl)c(Cl)c1Cl`: the growth was 101% (inactive).
In the case of `Nc1c(C(=O)c2ccc(Cl)s2)sc2nc3c(cc12)CCCC3`, the growth is 69.1% (inactive).
Next, `CC(C)(C)n1cc(-c2ccnc(NCCNS(=O)(=O)c3ccccc3)c2)c(-c2cccc(O)c2)n1`: 11.1% (inactive); `COc1ccc(S(=O)(=O)NCCNc2nccc(-c3c(-c4ccccc4)nc4sccn34)n2)cc1`: 36.7% (inactive).
As for `CCOC(=O)c1ccccc1SC(C[N+](=O)[O-])c1ccccc1` (centres undefined), the figure is 63.7% (inactive); as for `CCOC(=O)Nc1cc2c(c(N)n1)N=C(c1ccccc1)CO2`, 2.06% (active).
For the compound `COc1ccc(NC(=O)[C@H](C)N)cc1C(=O)Nc1cccc(-c2cc(=O)c3c(OC)c(OC)c(OC)cc3o2)c1`, the growth was 58.5% (inactive).
Next, `COc1ccc(/C=C2\CCc3ccccc3C2=O)cc1`: 76.7% (inactive).

The values above are taken from PubChem BioAssay (NCI).
